Experimental data taken from article PMC5540273 (PLoS ONE, 2017).

What follows are molecules tested on TIE1. Conditions: concentration: 1 μM, replicates: in singlicate; n = 1.
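Also: KINOMEscan kinase panel screen.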

Structure (SMILES) | %Inh
Cn1cc(-c2ccc3c(c2)CCN3C(=O)Cc2cccc(Cl)c2)c2c(N)ncnc21 [GSK2606590] | 92.3%
COc1ccc(-c2coc3ccc(-c4nnc(SCc5ccc(OC)c(C(F)(F)F)c5)o4)cc23)cc1 | 0%
CCS(=O)(=O)c1ccc(OC)c(Nc2nccc(-c3c(-c4cccc(NC(=O)c5c(F)cccc5F)c4)nn4ncccc34)n2)c1 [GSK326180] | 47%
O=C(Nc1cccc(-c2nn3ccccc3c2-c2ccnc(Nc3cccc(C(F)(F)F)c3)n2)c1)c1c(F)cccc1F [GSK292658] | 31%
NCCCC(NC(=O)c1cc(Br)c(-c2ccnc3[nH]ccc23)s1)c1ccccc1.O=C(O)C(F)(F)F.O=C(O)C(F)(F)F (stereo not shown) [GSK1287544] | 73%
CC(=O)Nc1nc2cnc(Nc3cc(NC(=O)c4cccc(C5(C#N)CC5)c4Cl)ccc3C)nc2s1 | 7%
COc1ccc(CNC(=O)NC2CCN(c3ccnc(Nc4ccc(F)cc4)n3)CC2)cc1 [GSK1379788] | 0%
Clc1ccc(-c2nn3ncccc3c2-c2ccnc(Nc3ccc4c(c3)OCCO4)n2)cc1 [GW829116] | 24%
CC(C)(C)c1ccc2nccc(Nc3cccc(O)c3)c2c1 [GW856795] | 0%
COc1cc(Nc2nccc(N3CCC(NC(=O)Nc4cccc(C(C)=O)c4)C3)n2)cc(OC)c1OC (stereo not shown) [GSK1379753] | 27%
COc1cc(Nc2nccc(-c3c(-c4cccc(NC(=O)c5c(F)cccc5F)c4)nn4ccccc34)n2)cc(OC)c1OC [GSK323521] | 67%
COc1cccc(NC(=O)NC2CCN(c3ccnc(Nc4cc(OC)c(OC)c(OC)c4)n3)C2)c1 (stereo not shown) [GSK1379763] | 28%
O=C(O)C(F)(F)F.O=C(O)C(F)(F)F.O=c1[nH]ccc2nc(N[C@@H]3CCCNC3)nc(Nc3ccc(S(=O)(=O)N4CCOCC4)cc3)c12 [GSK2177277] | 66%
CCCCc1nn2ncccc2c1-c1ccnc(Nc2ccc(N3CCN(C)CC3)cc2)n1 [GW684941] | 93.6%
CN(c1ccc(NC(=O)Nc2cc(C(F)(F)F)ccc2F)cc1)c1ccnc(Nc2ccc(S(N)(=O)=O)cc2)n1 [GW809893] | 94.3%
Nc1ncc(-c2cccnc2)c2scc(-c3ccc4c(c3)CCN4C(=O)Cc3ccccc3)c12 [GSK683281] | 92.5%

Structure (SMILES) | %Inh
Cc1ccc(C(=O)Nc2ccc(Nc3ccnc4cc(-c5nccs5)ccc34)cc2O)cc1.Cl [GW494702] | 16%
COc1cc(Nc2nccc(N3CCC(NC(=O)c4cc5ccccc5s4)C3)n2)cc(OC)c1OC (stereo not shown) [GSK1379760] | 35%
O=C(Nc1cccc(-c2nn3ccccc3c2-c2ccnc(Nc3cccc(F)c3)n2)c1)c1c(F)ccc(F)c1Cl [GSK357952] | 48%
CN(C)Cc1ccc(-c2ccc3c(Nc4ccc(Oc5ccccn5)cc4)ccnc3c2)o1 [GW567148] | 19%
CNC(=O)c1ccccc1Nc1nc(Nc2ccc(N3CCOCC3)cc2)ncc1Cl.Cl [GSK1576028] | 100%
Cl.Cl.NCC(NC(=O)c1cc(-c2ccccc2)c(-c2ccnc3[nH]ccc23)s1)c1ccccc1 (stereo not shown) [GSK1321561] | 13%
COc1ccc(Nc2nccc(N3CCC(NC(=O)Nc4cccc(OC)c4)C3)n2)cc1 (stereo not shown) [GSK1379742] | 0%
COC(=O)Nc1nc2cc(Oc3ccc(NC(=O)Nc4cc(C(F)(F)F)ccc4F)cn3)ccc2[nH]1.Cl.Cl [GW681170] | 93.1%
O=C(Nc1n[nH]c2cc(-c3ccoc3)ccc12)C1CC1 [SB-738481] | 0%
CSc1cccc2c(-c3ccncn3)c(-c3ccc(F)cc3)nn12 [GW514786] | 6%
c1ccc(Oc2ccc(Nc3ccnc4cc(-c5ccc(CNCCN6CCOCC6)o5)ccc34)cc2)nc1 [GW567145] | 0%
Nc1ncnc2c1nc(-c1ccccc1)n2-c1ccccc1 [SKF-97293] | 9%
Cl.c1ccc(-c2ccc3c(Nc4ccc5[nH]ccc5c4)ccnc3c2)nc1 [GW440138] | 0%
Cl.NC(=O)c1cccc(Nc2nccc(Nc3ccc(Oc4c(Cl)cccc4Cl)c(Cl)c3)n2)c1 [GW659009] | 33%
Cc1occc1-c1ncc(OC[C@@H](N)Cc2c[nH]c3ccccc23)cc1-c1ccc2[nH]nc(C)c2c1.O=C(O)C(F)(F)F [GSK682037] | 18%
